About 430 (19%) of roughly 2,300 compounds were called active. Only a sample is shown. Values without a mark were called inactive.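 How the source made its calls: active means mean activation across triplicates above the hit threshold derived in the original primary screen (cut at about 15% in these data); inactive means the rest.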
What follows are molecules tested against 5-hydroxytryptamine receptor 2A (Mus musculus) (UniProt P35363) (assay: agonist activity at mouse 5-HT2A receptor – cell-based, luminescence, CHO-K1 PathHunter, triplicate, confirmation (AID 624381)). Details: CHO-K1 PathHunter beta-arrestin recruitment, at 7.6 µM, active compounds read high, DMSO 0%, 30 µM serotonin 100%.
5-hydroxytryptamine receptor 2A (Mus musculus), sequence (P35363 whole entry, looked up): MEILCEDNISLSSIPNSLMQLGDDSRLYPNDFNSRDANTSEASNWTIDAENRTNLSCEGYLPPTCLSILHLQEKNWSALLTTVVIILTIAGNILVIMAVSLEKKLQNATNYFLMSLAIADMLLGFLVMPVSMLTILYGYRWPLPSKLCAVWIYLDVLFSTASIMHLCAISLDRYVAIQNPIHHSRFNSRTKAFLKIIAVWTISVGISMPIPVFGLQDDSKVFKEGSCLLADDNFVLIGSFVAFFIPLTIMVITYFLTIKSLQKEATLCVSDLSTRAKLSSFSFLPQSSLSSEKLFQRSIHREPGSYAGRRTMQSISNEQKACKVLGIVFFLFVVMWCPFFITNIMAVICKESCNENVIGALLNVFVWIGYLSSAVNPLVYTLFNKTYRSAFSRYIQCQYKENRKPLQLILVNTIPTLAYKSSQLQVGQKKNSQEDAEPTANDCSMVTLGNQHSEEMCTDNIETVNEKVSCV
`CCCCn1c(N)c(N(CC(C)C)C(=O)CSc2ccc([N+](=O)[O-])cc2)c(=O)[nH]c1=O` was tested, and the activation was 0.81%.
With `COc1ccc(CNC(=O)c2ccc(NS(=O)(=O)c3ccc4[nH]c(=O)[nH]c4c3)cc2)cc1OC` the activation was -3.98%.
`CCCN(CCc1ccccc1)C1CCc2c(O)cccc2C1` (stereo not given) was tested, and the activation was 164% (active).
`Cc1cccnc1C(NC(=O)C1CCN(Cc2ccc(Cl)c(Cl)c2)CC1)c1ccc(Cl)cc1` (stereo not given) showed an activation of -7.94%.
For `Cc1ccc(C(=O)N/C(=C/c2cccs2)C(=O)N2CCCCC2)cc1`, the activation was -4.44%.
In the case of `COc1ccc(/C(=N\O)c2nccc3cc(OC)c(OC)cc23)cc1OC`, the activation is reported as -3.02%.
For `COc1cccc(OC)c1OCCN1CCN(C(=O)c2ccco2)CC1`, the activation was 78.4% (active).
`COC(=O)CC(=O)N1CCN(c2ccc(Cl)c(Cl)c2)CC1` gave an activation of 13.8%.
`Fc1ccc2[nH]c3c(N4CCSCC4)ncnc3c2c1` gave an activation of 3.26%.
For `COC(=O)[C@@]1(Cc2ccc(F)cc2)[C@H]2c3cc(C(=O)N(C)C)n(CCc4c[nH]c5ccc(OC)cc45)c3C[C@H]2CN1C(=O)c1ccccc1`, the activation was 10.9%.
`OCC1(Cc2ccccc2)CCN(Cc2cc3ccccc3o2)CC1` was tested, and the activation was 81.8% (active).
Work on `NNc1cccc(C=Cc2ccccc2)cc1=O` yielded an activation of 1.74%.
`Cc1cccc(CN2CCN(C3CN(Cc4cn(Cc5cc(C)cc(C)c5)nn4)S(=O)(=O)C3)CC2)c1` (stereo not given) showed an activation of 8.35%.
`O=C(c1ccncc1)N1CCN(c2ccc3ccccc3n2)CC1` was tested, and the activation was 17.1% (active).
`FC(F)(F)COc1nc(N2CCCCC2)nc(N2CCNCC2)n1` was tested, and the activation was 8.3%.
With `CCCCC(CC)CNC(=O)CCCCn1c(=O)[nH]c2ccsc2c1=O` (stereo not given) the activation was -3.5%.
`O=C1CC(c2cccc(Cl)c2)CC(O)=C1C=Nc1ccccc1` (stereo not given) showed an activation of -4.5%.
For `COc1ccccc1CN1CCN(Cc2cc(OC)c(OC)cc2OC)CC1`, the activation was 8.39%.
With `Oc1ccc(CN2CCN(c3ncccn3)CC2)cc1` the activation was 101% (active).
`O=C(Nc1ccc2c(c1)[C@@H]1C[C@@H](CC(=O)N3CCCCC3)O[C@@H](CO)[C@@H]1O2)NC1CCCCC1` gave an activation of -4.45%.
`CNCC(O)c1ccc(O)c(O)c1` (stereo not given) was tested, and the activation was 136% (active).
Molecule `O=C(Cc1ccsc1)N1CCN(S(=O)(=O)c2cc(C(F)(F)F)cc(C(F)(F)F)c2)CC1` has an activation of -3.88%.
Work on `CC1(Cc2cccc(C#N)c2)C(=O)Nc2ccc(-c3cccc(C(F)(F)F)c3)cc21` (stereo not given) yielded an activation of -0.38%.
With `O=C(CNCc1cccs1)Nc1cc(S(=O)(=O)N2CCCC2)ccc1Cl` the activation was 50.6% (active).
In the case of `COC(=O)c1cc(N2CCNCC2)nc2ccccc12`, the activation is reported as 2.65%.

— PubChem BioAssay AID624381 (The Scripps Research Institute Molecular Screening Center, 2012)
